Laboratory results: PubChem BioAssay AID463173 (ICCB-Longwood Screening Facility, Harvard Medical School, 2010)
Hit rate of the full screen: of about 52,000 compounds, about 4,300 (8.3%) were called active. This is one part of a sample in which actives are shown more often than they occur. Unmarked numbers belong to inactive results. Cut-off read from the data, not from the text of the source: active = survival mostly below about 52% (no sharp cut-off); inactive = mostly above about 56%.

What follows are molecules tested on DeltatarO mutant (assay: growth inhibition of S. aureus wild type versus tarO mutant, primary screen, teichoic acid synthesis inhibitors, RN4220, OD600 (AID 463173)). Conditions: OD600, 18 h, stronger effect = lower value, screened at 18.75 µg/mL (by protocol).

Row | Compound | survival
1 | COC(=O)CNC(=O)Nc1cc(C(=O)NCc2ccc(C)cc2)ccc1N1CCCC1 | 76%
2 | CCC(C(=O)Nc1cc(F)ccc1F)n1nc(-c2cc(C)ccc2C)ccc1=O (stereo not given) | 38% (active)
3 | CCOCCCNC(=O)C(c1ccc(OC)cc1)N(Cc1ccc2c(c1)OCO2)C(=O)c1ccc(NC(C)=O)cc1 (stereo not given) | 50%
4 | CN(C)C(=O)c1ccc(S(=O)(=O)NCc2ccccc2Cl)s1 | 94%
5 | Cc1cccc(-c2nc3cc(NC(=O)c4ccc(OCC(C)C)cc4)ccc3o2)c1 | 113%
6 | Cc1cccc(-c2nc3ccccc3n2Cc2ccccc2)c1 | 0% (active)
7 | Cc1ccccc1NC(=O)c1sc2nc(-c3cc4ccccc4oc3=O)[nH]c(=O)c2c1C | 52%
8 | CC(C)NC(=O)Cn1ncn2c(cc3cc(F)ccc32)c1=O | 82%
9 | COc1cccc(CNC(=O)CCc2c(C)c3cc4c(C)coc4c(C)c3oc2=O)c1 | 55%
10 | Cc1cccc(NC(=O)C2CCCN(c3nnc(-n4c(C)ccc4C)s3)C2)c1C (stereo not given) | 75%
11 | COC(=O)CN(C#N)c1nc(SC)nc(N(C)C)n1 | 52% (active)
12 | CC(NC(=O)c1nn(C)c2c1CSc1ccccc1-2)c1ccccc1 (stereo not given) | 76%
13 | COc1ccc(-c2nc3sc(CCNC(=O)c4cc(OC)c(OC)c(OC)c4)c(C)n3n2)cc1 | 83%
14 | COc1ccc(NC(=O)C2CCCN(C(=O)c3cnn(-c4ccc(F)cc4)c3-n3cccc3)C2)cc1 (stereo not given) | 47% (active)
15 | O=C(/C=C/c1ccccc1)N1CCCC1=O | 94%
16 | CCC(=O)Nc1nnc(S(=O)(=O)N2c3ccccc3CC2C)s1 (stereo not given) | 92%
17 | Clc1ccc(CN2CCc3nc(Nc4ccc5c(c4)OCCO5)ncc3C2)cc1 | 94%
18 | Cc1cccc(OCC(=O)NCCc2nc3ccccc3[nH]2)c1C | 79%
19 | CCOc1ccc2nc(NC3=NCCC(=O)N3)nc(C)c2c1 | 80%
20 | CCOc1ccc(NC(=O)C2CC(=O)NC(=Nc3ccc(Cl)c(Cl)c3)S2)cc1 (stereo not given) | 72%
21 | O=C(Cn1c(=O)oc2cc(S(=O)(=O)NCc3ccccc3)ccc21)Nc1cccc(F)c1 | 78%
22 | CCCN1C(C(=O)c2ccccc2)=C(OC(=O)C(C)(C)C)c2ccccc2S1(=O)=O | 53%
23 | O=CN(Cc1ccco1)C1(C(=O)NC2CCCCC2)CCCCC1 | 76%
24 | CCOc1ccc(NC(=O)c2c(NCc3cc(OC)c(OC)cc3OC)sc3c2CCCC3)cc1 | 74%
25 | CCOC(=O)C1CCN(c2c(C(=O)c3ccc(C)cc3)cnc3ccc(F)cc23)CC1 | 2% (active)

Row | Compound | survival
26 | COc1ccc(CNC(=O)c2cc3c(=O)n(Cc4ccco4)ccc3nc2C)c(OC)c1 | 67%
27 | COc1ccc(NC(=O)CS(=O)CC(=O)NC2CCCc3ccccc32)cc1 (stereo not given) | 60%
28 | CCOc1ccccc1-c1noc(CCCC(=O)Nc2cccc(C(F)(F)F)c2)n1 | 61%
29 | O=c1c2cc3c(cc2nc2sc(Nc4cccc([N+](=O)[O-])c4)nn12)OCO3 | 123%
30 | Cc1ccc(NC(=O)Cn2ccn(-c3ccccc3)c(=O)c2=O)cc1 | 56% (active)
31 | CCC(=O)Oc1ccc(/C=C(\C#N)c2nc3ccccc3[nH]2)cc1OC | 47%
32 | CC(=O)N1CCCc2cc(S(=O)(=O)N3CCCC(C(=O)Nc4ccc(C)cc4C)C3)ccc21 (stereo not given) | 71%
33 | CC(C)Oc1ccc(C(=O)NCc2cccnc2)cc1 | 70%
34 | CC(C)N(C(=O)c1cc2c(Cl)nc3ccccc3c2s1)C1CCCCC1 | 16% (active)
35 | COc1ccc(C(=O)Nc2nc3n(n2)C(c2ccc(Cl)cc2)C=C(c2ccccc2)N3)cc1OC (stereo not given) | 59%
36 | Cc1cccc(CNC(=O)Cn2c(-c3cccs3)cc3ccccc32)c1 | 116%
37 | C/C(=N\NC(=O)c1ccco1)c1ccc(C)o1 | 80%
38 | NC(=O)c1ccc(NC(=O)C2CCN(S(=O)(=O)Cc3ccccc3)CC2)cc1 | 87%
39 | COc1ccc(Cn2c(CCC(=O)Nc3cccc(OC)c3)nc3cccnc32)cc1 | 68%
40 | COC(=O)C(NC(=O)CCc1c(C)nc2c(-c3ccccc3)c(C)nn2c1C)C(C)C (stereo not given) | 109%
41 | COc1ccc(S(=O)(=O)N(Cc2nc(-c3ccc(C)cc3)no2)C2CCCCC2)cc1 | 63%
42 | COc1ccccc1C(=O)Nc1cccc(C(=O)OCc2cc(=O)n3c4c(sc3n2)CCCC4)c1 | 92%
43 | CCOC(=O)c1c(NC(=O)C(C)Sc2cn(CCNC(=O)c3ccc(OCC)cc3)c3ccccc23)sc2c1CCC2 (stereo not given) | 92%
44 | O=S(=O)(c1ccccc1)c1nnn2c1nc(NC1CCCCCC1)c1sccc12 | 72%
45 | COc1ccc(OC)c(NS(=O)(=O)c2ccc3[nH]c4c(c3c2)CCCCC4)c1 | 77%
46 | CCNC(=O)c1ccc2nc(Cc3ccccc3)oc2c1 | 101%
47 | COc1ccc(NC(=O)c2ccco2)cc1NC(=O)COc1ccccc1 | 45% (active)
48 | Cc1ccc(CN(Cc2ccco2)c2cnc(S(C)(=O)=O)nc2C(=O)Nc2ccccc2Br)o1 | 44%
49 | CCN(CC)CCNC(=O)c1[nH]c2ccccc2c1Sc1ccc(Cl)cc1 | 45%
50 | CCOc1ccc(NC(=O)Cn2ncc3c2-c2cc(C)ccc2OC3)cc1 | 73%

Row | Compound | survival
51 | Cc1ccc(NC(=O)c2cc3nc(-c4ccccc4)cc(-c4ccccc4)n3n2)cc1 | 60%
52 | CCN(CC)c1ccc(NC(=O)c2cnn(-c3ccccc3)c2-n2cccc2)c(C)c1 | 115%
53 | COc1ccc(C(C(=O)NCc2cccs2)N(Cc2ccco2)C(=O)Cn2nnc(-c3cccs3)n2)cc1 (stereo not given) | 93%
54 | CCc1ccc2c(c1)NC(c1ccc(C)cc1)=NC(c1cccs1)=N2 | 68%
55 | CN(C)c1ccc(NC(=O)CSc2nc(-c3ccco3)cc(C(F)(F)F)n2)cc1 | 65%
56 | O=C(NCc1cccs1)c1ccc(Cn2c(SCc3ccccc3)nc3cccnc32)cc1 | 71%
57 | COc1cc(C2NC(=O)NC(C)=C2C(=O)Nc2cc(C)cc(C)c2)ccc1O (stereo not given) | 38% (active)
58 | COc1cccc(NC(=O)NCc2ccc3c(c2)CCN3C(=O)c2ccccc2)c1 | 52% (active)
59 | Cc1ccc(Nc2c(-c3ccc(C)s3)nc3ccccn23)cc1 | 31% (active)
60 | COc1ccc(-c2noc(-c3ccc(NCC4CCCO4)c([N+](=O)[O-])c3)n2)cc1 (stereo not given) | 42% (active)
61 | CCc1c(C)nc2cc(-c3ccccc3)[nH]n2c1=O | 73%
62 | COc1cccc(Cn2nnc(C(=O)Nc3cc(C)ccc3C)c2N)c1 | 100%
63 | O=C(CSc1nc2c(c(=O)[nH]1)CN(Cc1ccc3c(c1)OCO3)CC2)Nc1ccc(F)cc1 | 75%
64 | COc1nc(-c2ccc(C)cc2)ccc1-c1noc(-c2ccccc2Br)n1 | 19% (active)
65 | Cc1cccc(-n2c(=O)c3c4c(sc3n3cnnc23)CCCC4)c1 | 72%
66 | Cc1nc2ccccn2c(=O)c1NC(=O)c1ccccc1Cl | 131%
67 | Cc1ccccc1NC(=O)CCS(=O)(=O)c1cc(Br)cc2c1N(C(=O)C1CC1)CC2 | 96%
68 | CCCCN(C)CC(O)Cn1cc(/C=C/C(=O)c2ccc(OCC)cc2)c2ccccc21 (stereo not given) | 6% (active)
69 | Cc1cc(F)ccc1NC(=O)c1c(C)oc2c1C1=NCCN1C=N2 | 102%
70 | CCCN(C(=O)COc1cc(=O)n(CC)c2ccccc12)c1ccc(C(C)C)cc1 | -22% (active)
71 | CCCC12CN3CC(C)(CN(C1)C3c1ccc(OCc3ccccc3)cc1)C2=O (stereo not given) | 80%
72 | CN1C(C(=O)c2ccccc2)=C(NC(=O)c2ccccc2Br)c2ccccc2S1(=O)=O | 63%
73 | COc1cccc(CNC(=O)c2cc(S(=O)(=O)N3CCCCCC3)cn2C)c1 | 82%
74 | Cn1c2ccccc2c2c(C(=O)N3CCN(c4cccc(C(F)(F)F)c4)CC3)cn(C3CCCCC3)c(=O)c21 | 88%
75 | Cc1ccc(Cl)cc1Nc1nn2c(=O)c3ccc(C(=O)NC4CCC(C)CC4)cc3nc2s1 (stereo not given) | 100%

Row | Compound | survival
76 | CCCOc1ccc(CNC(=O)c2cc3ccccn3n2)cc1 | 116%
77 | COc1ccc(C)cc1NC(=O)C(Cc1ccccc1)NS(=O)(=O)c1ccc(Br)s1 (stereo not given) | 131%
78 | O=C(c1ccc(Cl)cc1)N1CCC(c2ccncc2)CC1 | 87%
79 | CCOC(=O)N1CCc2c(sc3c2c(=O)n(-c2ccc(CC)cc2)c(=O)n3CC(=O)c2ccc(F)cc2)C1 | 80%
80 | O=C(O)CCC(=O)Nc1ccc2c(c1)oc1ccccc12 | 86%
81 | CSc1ncc(C(=O)N2CCN(c3cccc(Cl)c3)CC2)c(C)n1 | 0% (active)
82 | O=C(Cc1cccs1)Nc1ccccc1 | 70%
83 | Cc1cccc(C(=O)NCCc2nc3ccccc3n2Cc2ccc(Cl)cc2)c1 | 79%
84 | O=C(CCC(=O)N1CC2CCCN2c2ccccc21)NCc1cccc(Cl)c1 (stereo not given) | 37% (active)
85 | CC1CCCCN1CCCNC(=O)c1cc(Sc2cccc(Cl)c2)nc2ccccc12 (stereo not given) | 68%
86 | COc1ccc(-n2nc(-c3ccc(C)cc3)c3cnc4cc(F)c(F)cc4c32)cc1 | 88%
87 | COc1ccc(-n2nc(C(=O)Nc3ccc(C)cn3)c3c4ccccc4n(C)c3c2=O)cc1Cl | 98%
88 | Cc1ccc(NS(=O)(=O)c2ccc3c(c2)CC(=O)N3)cc1Cl | 47% (active)
89 | CCC(C(=O)Nc1ccc(C)c(Cl)c1)n1c(=O)c(-c2ccccc2NC(C)=O)nc2ccccc21 (stereo not given) | 63%
90 | Cc1nc2nc(CNC(=O)c3cccc(F)c3)nn2c(C)c1CCC(=O)Nc1cccc(Cl)c1 | 110%
91 | Cc1nn(CC(=O)NCc2ccc(N(C)C)cc2)c(=O)c2nn(-c3ccccc3)c(C)c12 | 83%
92 | Cc1cccc(-c2nnc(N(C(=O)C3CCC3)C(C)C)s2)c1 | 113%
93 | Cc1cccc(C(=O)Oc2c(Sc3ccccc3)c(C)nn2C(C)(C)C)c1 | 57%
94 | COCCn1c(SCC(=O)c2ccccc2)nc2cc(C(=O)NC3CCCC3)ccc2c1=O | 87%
95 | Cc1cccc(C(=O)NCC(=O)OCc2cc(=O)n3nc(CC(C)C)sc3n2)c1 | 105%
96 | COc1ccc(NC(=O)Cc2ccc(NC(=O)N3CCCCc4ccccc43)cc2)c(OC)c1 | 47% (active)
97 | CCOc1cc(C(=O)Nc2cccc(-c3nc4ccccc4o3)c2)cc(OCC)c1OCC | 51%
98 | CCc1ccc(N(CC)C(=O)c2ccc3c(=O)n4c(nc3c2)CCCCC4)cc1 | 86%
99 | N#CC(C#N)=C1c2ccccc2-c2nc(C#N)c(C#N)nc21 | 4% (active)
100 | O=C(NC1CCCCC1)NC1CCN(Cc2nnnn2Cc2ccc(F)cc2)CC1 | 88%
